Among the data in PubChem BioAssay (NCI) are growth values, retold here.

SMILES strings stand for the structures. The panel holds about 83,000 compounds, 20% with a hit somewhere; the sample as a whole holds those more often.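 48-hour exposure, single concentration, 96-well plates; percent growth endpoint where 0 means no net growth. Active: below 10.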 Calls of active or inactive are those of the source.

The subject of the experiment is IGROV1 ovarian. As to the kind of experiment: NCI-60 one-dose screen, 48 h (100 = growth as untreated, 0 = no growth, -100 = all killed). The following applies: 10 µM unless noted. On the procedure:
Growth inhibition of the IGROV1 human tumor cell line is measured as a screen for anti-cancer activity. Cells are grown in 96 well plates and exposed to the test compound for 48 hours. Compounds are tested at a single concentration, which is 10^-5 M for most compounds. The reported endpoint is percent growth (GI% or GIPRCNT), where numbers from 0 - 100% represent growth inhibition, and numbers from -100% - 0 represent cell death. For example, a value of 40 represents 60% growth inhibition. A value of 0 means no net growth occurred over the course of the experiment. A value of -40 indicates 40% of cells at the beginning of the experiment died by the end of the experiment. A value of -100 means all cells are dead at the end of the experiment.
NCI-60 Human Tumor Cell Lines Screen was performed using the standard one-dose NCI protocol, which is described in more detail at https://dtp.cancer.gov/discovery_development/nci-60/default.htm.
Compounds with GIPRCNT values below 10 were considered active. Activity score was based on GIPRCNT using the following formula: […]
Score is 0 for GIPRCNT values of 100 or above, 50 for GIPRCNT values of 0, and 100 for GIPRCNT values of -100.
Take `COc1ccccc1NCc1cccn1Cc1ccc(F)cc1`: the growth was 88.8% (inactive).

With `Cn1cc(-c2cc(N)n3nc(-c4cn(C)c5ccccc45)cc3n2)c2ccccc21`, the growth was 104% (inactive).

For the compound `COc1ccc(NCc2cn(-c3ccc(C(=O)O)cc3)nc2-c2cc(C(F)(F)F)cc(C(F)(F)F)c2)cc1`, the growth was 108% (inactive).

In the case of `COc1ccc([C@@H]2[C@@H](O)C(=O)N2c2cc(OC)c(OC)c(OC)c2)cc1F`, the growth is 18.9% (inactive).

`O=C(c1ccc(O)c(C(=O)N2Cc3ccc(OCCC[P+](c4ccccc4)(c4ccccc4)c4ccccc4)cc3C2)c1)N1Cc2cccc(F)c2C1`: the growth is 43.8% (inactive).

On to `O=C(Nc1nc2ccc([N+](=O)[O-])cc2s1)Nc1ccccc1Cl`, for which the growth was 39.1% (inactive).

Take `COc1ccccc1C(=O)Nc1cccc2c1C(=O)C(=O)C=C2`: the growth is 79.2% (inactive).

`Cc1ccc(NC(=O)CNc2cc(C(N)=O)cc(F)c2C)c(Cl)c1`: the growth was 70.6% (inactive).

Consider `COc1ccc(Cn2cc3c(c2-c2cc(OC)c(OC)c(OC)c2)CCc2c(CN4CCOCC4)noc2-3)cc1`, for which the growth was 28.3% (inactive).

Regarding `COc1cc(OC)c(S(N)(=O)=O)cc1C(=O)/C=C/c1ccc(C)cc1`, the growth was 25.3% (inactive).

Take `CNC(=O)c1cc(Oc2ccc3nc(NC(=O)c4ccc(N5CCOCC5)c(C(F)(F)F)c4)sc3c2)ccn1`: the growth is 88.7% (inactive).

With `O=C(NCc1ncc[nH]1)c1ccc(-c2nc3ccc4[nH]ncc4c3c3c2CCCC3)cc1`, the growth was 3.6% (active).

Take `COc1c(N2CC3CCCNC3C2)c(F)cc2c(=O)c(C(=O)N/N=C/c3ccc(N(C)C)cc3)cn(C3CC3)c12` (stereo not given): the growth was 58.9% (inactive).

Regarding `O=C(Nc1cccc(C(F)(F)F)c1)c1cc(-c2ccc(F)cc2F)ccc1O`, the growth was 10.4% (inactive).

Consider `CC(=O)c1ccc(Nc2nc(SCC(C)C)nc(-c3ccccc3)c2C#N)cc1`, for which the growth was 88.6% (inactive).

As to `NC/C(=C/F)COc1ccc2nc(NCc3cccnc3)oc2c1`, the growth was 86.4% (inactive).

Take `COc1cc(-c2nn(C(C)(C)C)cc2-c2ccnc(NCCCNS(=O)(=O)c3cccc(F)c3)n2)ccc1Cl`: the growth was 48.9% (inactive).

Regarding `NC(N)=Nc1ccc(Oc2cccc(Oc3ccc(Cl)c(C(F)(F)F)c3)c2)cn1`, the growth was -81.7% (active).

Consider `COc1c(N2CC3CCCNC3C2)c(F)cc2c(=O)c(C(=O)N/N=C/c3ccc4c(c3)OCO4)cn(C3CC3)c12` (stereo not given), for which the growth was 51% (inactive).

For `CN(C)CCNC(=O)c1ccc(-c2nc3ccc4[nH]ncc4c3c3c2CCC3)cc1`, the growth is 1.06% (active).

Regarding `CCO/C=N/C1=C(C#N)C(c2ccc(Cl)cc2)c2sc3c(CC)cccc3c2O1` (stereo not given), the growth is 23% (inactive).

Take `C#CCOC(=O)[C@@H]1CCCN1CC#C`: the growth was 67.3% (inactive).

Take `Cc1ccc(NC(=O)c2ccc(CN3CCOCC3)c(C(F)(F)F)c2)cc1Oc1ccc(-c2[nH]nc3ncnc(N)c23)cc1`: the growth is 74.2% (inactive).

As to `Nc1nc(Nc2ccccc2SSc2ccccc2Nc2nc(N)nc(-c3ccc4ccccc4c3)n2)nc(-c2ccc3ccccc3c2)n1`, the growth is 47.6% (inactive).

For `C=CCn1c(SCC(=O)Nc2ccc(C(=O)/C=C/c3cc(OC)c(OC)c(OC)c3)cc2)nnc1-c1c[nH]c2ccccc12`, the growth was -26% (active).

Regarding `Brc1ccccc1/C=N/Nc1nc(N/N=C/c2ccccc2Br)nc(N2CCOCC2)n1`, the growth is 89.7% (inactive).

Consider `CCn1c2ccccc2c2cc(-n3nncc3-c3ccccc3)ccc21`, for which the growth is 16.2% (inactive).

In the case of `C#CC(=O)N(c1ccc(OC)cc1OC)C(C(=O)NCC(=O)OCC)c1cccs1` (stereo not given), the growth was -58.1% (active).

In the case of `CNC(=O)c1c(NC(=O)c2ccccc2C(F)(F)F)sc2c1CCC(=O)C2`, the growth is 36.6% (inactive).

As to `Nc1ncc(-c2ccc(NS(=O)(=O)c3ccc(Cl)c(Cl)c3)cc2)[nH]1`, the growth was 88.8% (inactive).

As for `Nc1ccccc1NC(=O)c1ccc(NC(=O)C/C=C/c2cccnc2)cn1`, the growth is 16.7% (inactive).

On to `CNc1ncc2cc(-c3ccc(-c4ncccc4F)cc3Cl)c(=O)n(CC3OCC(N)CO3)c2n1` (stereo not given), for which the growth is -2.32% (active).

With `Nc1cc(F)ccc1NC(=O)c1ccc(NC(=O)C/C=C/c2cccnc2)cc1`, the growth was 27.9% (inactive).

Take `COc1ccc(C(=O)Nc2ncc(Cc3ccccc3Cl)s2)cc1`: the growth was 28.2% (inactive).

On to `CCNC(=O)N1CCc2cc(OC)c(OCCc3ccc(OC)nc3)cc2C1c1ccc(OC)cc1C` (stereo not given), for which the growth was 33.8% (inactive).

Turning to `Cn1ccnc1C(=O)/C=C/c1ccc(CNC(=O)c2c(F)c(F)c(F)c(F)c2F)cc1`, the growth is 31.7% (inactive).

With `COc1ccc(C2CC(c3ccc(Nc4nc(NCCO)nc(N5CCOCC5)n4)cc3)=Nc3c(N)nc(N)nc3N2)cc1` (stereo not given), the growth is 105% (inactive).

`CN1CCN(Cc2ccc(NC(=O)c3cncc(C#Cc4cnn5cccnc45)c3)cc2C(F)(F)F)CC1`: the growth was 5.44% (active).

For the compound `CC1=CC(=O)C2=C(C)CC(OC(=O)CCc3ccccc3)[C@@H]3[C@H](OC(=O)[C@@H]3C)[C@@H]12` (stereo not given in full), the growth was 82.7% (inactive).

For `COc1cccc(N2CCN(c3ncnc4c3[nH]c3ccc(F)cc34)C[C@H]2C)c1`, the growth is 59.5% (inactive).
